# Measurements: the supplement of paper PMC10646978
# ± gives the standard deviation.
# Assays:
# Conditions in all cases: modulator concentration 10 µM
# [1] = system: RAW-Dual (murine macrophage reporter line); assay: NF-kB reporter (SEAP) activity fold change vs agonist alone; higher = enhanced NF-kB activity
# Outline: (§1)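 RAW-Dual murine macrophage reporter cells were plated at 50 000 per well in 384-well plates, pin-transferred compound to 10 μM final, and pre-incubated for 1 hour at 37 °C before a PRR agonist was added and the cells incubated overnight. NF-κB activity was read from supernatant SEAP with QUANTI-Blue at 620 nm absorbance, and IRF activity from Lucia luciferase with QUANTI-Luc by luminescence. Each signal was expressed as fold change by dividing by the mean agonist-only control on the same plate. Two replicate plates were averaged, with errors obtained by propagation.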
# [2] = system: RAW-Dual (murine macrophage reporter line); assay: IRF reporter (Lucia luciferase) activity fold change vs agonist alone; higher = enhanced IRF activity
# Outline: as §1
# [3] = system: RAW-Dual (murine macrophage reporter line); assay: viability score (confluency relative to resting cells, overnight) (fraction); higher = more viable, active = viable (0.7 or more)
# Outline: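 RAW-Dual macrophages in 384-well plates were exposed overnight to compound at 10 μM final. Confluency was imaged with IncuCyte, and two confluency masks were generated with IncuCyte software over all imaged wells. The viability score is confluency expressed relative to resting cells. Compounds were called viable if both masks exceeded 70% of resting cells.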
# [4] = agonist: CpG ODN 1826 0.5 ug/mL
Compound,"NF-kB reporter [1, 4]",NF-kB reporter ([1]; agonist: LPS 0.1 ug/mL),NF-kB reporter ([1]; agonist: MPLA […]),IRF reporter ([2]; agonist: 3'3'-cGAMP 10 ug/mL),IRF reporter ([2]; agonist: LPS 0.1 ug/mL),IRF reporter ([2]; agonist: MPLA […]),viability score [3]
Nc1c2c(nc3ccccc13)CCCC2O (configuration not stated) [Prestw-448],0.958 ± 0.059,0.88 ± 0.068,0.958 ± 0.026,1.01 ± 0.042,0.964 ± 0.05,0.906 ± 0.087,0.994 (active)
Cc1c(OCC(=O)OC(C)C)ccc2c3c(c(=O)oc12)CCCC3,0.794 ± 0.063,0.883 ± 0.14,1.21 ± 0.12,0.949 ± 0.086,1.49 ± 0.095,1.71 ± 0.24,1.01 (active)
COc1c(C)c2c(c(O)c1CC=C(C)CCC(=O)O)C(=O)OC2,0.695 ± 0.23,0.118 ± 0.008,0.367 ± 0.023,0.287 ± 0.0097,1.16 ± 0.15,1.55 ± 0.16,0.547 (inactive)
C=C1C(=O)O[C@@H]2[C@H]3O[C@]3(C)CC/C=C(\C)CC[C@@H]12 [Prestw-550],0.314 ± 0.019,0.312 ± 0.036,0.108 ± 0.0071,0.0909 ± 0.0037,0.0437 ± 0.0043,0.0367 ± 0.005,0.495 (inactive)
C=C1CCC2C(C)(CO)C(O)CCC2(C)C1CC=C1C(=O)OCC1O (configuration not stated),0.462 ± 0.11,0.496 ± 0.025,0.755 ± 0.11,0.188 ± 0.0064,2.13 ± 0.35,1.51 ± 0.18,0.839 (active)
CC1=NN(C(=O)OC(C)(C)C)C(O)(c2ccncc2)C1 (configuration not stated),1.03 ± 0.084,1.01 ± 0.1,0.886 ± 0.084,0.979 ± 0.081,1.14 ± 0.14,1.22 ± 0.2,1.03 (active)
Cc1c(-c2ccccc2)oc2c(C(=O)OCCN3CCCCC3)cccc2c1=O.Cl,1.21 ± 0.31,1.01 ± 0.075,0.977 ± 0.067,0.883 ± 0.052,1.35 ± 0.22,1.35 ± 0.16,1.01 (active)
CC1CCN(c2cc(N3CCNCC3)ncn2)CC1,0.972 ± 0.32,1.08 ± 0.054,1.02 ± 0.069,0.932 ± 0.032,1.11 ± 0.17,1.26 ± 0.26,0.997 (active)
O=C(O)CCC(=O)c1ccc(-c2ccccc2)cc1,0.806 ± 0.11,0.842 ± 0.1,0.87 ± 0.07,0.931 ± 0.049,0.984 ± 0.087,0.999 ± 0.078,0.986 (active)
CCc1sc2sncc2c1Br,0.199 ± 0.022,0.817 ± 0.06,1.17 ± 0.11,0.315 ± 0.014,0.713 ± 0.14,0.549 ± 0.076,0.895 (active)
Clc1ccc(C=NNc2cc(N3CCCC3)nc(N3CCCC3)n2)c(Cl)c1,0.988 ± 0.076,0.983 ± 0.081,0.987 ± 0.1,0.99 ± 0.062,1.21 ± 0.15,1.31 ± 0.25,1.04 (active)
O=C(CCC(=O)OCC(=O)c1cccs1)Nc1ccc(Oc2ccccc2)cc1,0.756 ± 0.064,0.842 ± 0.054,1.04 ± 0.12,0.995 ± 0.05,1.22 ± 0.085,1.38 ± 0.13,1 (active)
CN1CCC(=C2c3ccccc3CCc3sccc32)CC1.O=C(O)CC(O)C(=O)O,0.574 ± 0.054,0.705 ± 0.035,0.868 ± 0.094,0.692 ± 0.036,1.09 ± 0.073,1 ± 0.12,0.385 (inactive)
Fc1ccc2ccccc2c1,0.958 ± 0.077,0.979 ± 0.16,1.01 ± 0.13,1.03 ± 0.033,1.12 ± 0.12,1.15 ± 0.18,1.01 (active)
COC(=O)C=C1SC(Nc2ccc(Cl)c(Cl)c2)=NC1=O,1.13 ± 0.081,0.966 ± 0.091,0.968 ± 0.035,0.988 ± 0.11,0.982 ± 0.11,0.966 ± 0.23,0.994 (active)
CCCCCCCCCCCCCCCCOc1nc2ccc(C)cc2c(=O)o1,1.1 ± 0.32,1.09 ± 0.057,0.961 ± 0.13,0.921 ± 0.034,1.27 ± 0.15,1.08 ± 0.23,1 (active)
CN(C)CCN(Cc1ccccc1)Cc1cc(Cl)cc(Cl)c1O,0.799 ± 0.063,0.918 ± 0.081,0.996 ± 0.086,0.947 ± 0.058,1.29 ± 0.074,1.32 ± 0.12,1.01 (active)
CCOC(=O)Cc1cc(OC)c(OC)cc1C(C)=NNc1ccccc1,0.719 ± 0.056,0.831 ± 0.12,0.98 ± 0.085,0.816 ± 0.055,1.13 ± 0.065,1.09 ± 0.15,1 (active)

Compound,"NF-kB reporter [1, 4]",NF-kB reporter ([1]; agonist: LPS 0.1 ug/mL),NF-kB reporter ([1]; agonist: MPLA […]),IRF reporter ([2]; agonist: 3'3'-cGAMP 10 ug/mL),IRF reporter ([2]; agonist: LPS 0.1 ug/mL),IRF reporter ([2]; agonist: MPLA […]),viability score [3]
O=C(C(c1ccccc1)c1ccccc1)N1CCC(n2nccn2)CC1,1 ± 0.054,1.09 ± 0.13,0.904 ± 0.063,0.989 ± 0.053,1.25 ± 0.078,1.16 ± 0.12,0.999 (active)
O=S(=O)(NCCn1ccn2nccc12)c1ccccc1Br,0.86 ± 0.053,0.904 ± 0.091,1.02 ± 0.065,0.989 ± 0.049,1.14 ± 0.18,1.23 ± 0.34,0.983 (active)
COc1cc2c(Oc3ccc(NC(=O)C4(C(=O)Nc5ccc(F)cc5)CC4)cc3F)ccnc2cc1OCCCN1CCOCC1,0.179 ± 0.0098,0.146 ± 0.013,0.238 ± 0.011,0.0512 ± 0.015,0.0684 ± 0.0041,0.138 ± 0.025,0.136 (inactive)
Cc1ccc(-c2cc(NC(=O)c3ccc([N+](=O)[O-])cc3)[nH]n2)cc1,1.43 ± 0.11,1.04 ± 0.059,1 ± 0.061,0.869 ± 0.066,1.78 ± 0.3,1.82 ± 0.13,0.971 (active)
CC1CCc2nc(NC(=O)C3CCCN3S(C)(=O)=O)sc2C1 (configuration not stated),0.812 ± 0.037,1.03 ± 0.082,1.08 ± 0.057,0.983 ± 0.045,1.35 ± 0.27,1.44 ± 0.48,0.964 (active)
CS(=O)(=O)N(CC(=O)Nc1ccccc1Br)c1ccc(Cl)c(C(F)(F)F)c1,0.796 ± 0.13,0.971 ± 0.076,0.77 ± 0.072,1.15 ± 0.055,1.13 ± 0.23,1.2 ± 0.15,0.999 (active)
CC(NC(=O)C1CCN(S(=O)(=O)N2CCCC2)CC1)c1ccc(F)cc1 (configuration not stated),1.08 ± 0.054,1.05 ± 0.082,0.928 ± 0.041,0.953 ± 0.051,1.25 ± 0.085,1.09 ± 0.15,0.992 (active)
COc1cc(OC)cc(C(=O)N2CCN(c3ccc(Nc4cccc(C)n4)nn3)CC2)c1,0.54 ± 0.042,0.981 ± 0.081,1.01 ± 0.029,0.904 ± 0.039,0.951 ± 0.096,1.12 ± 0.2,0.996 (active)
CCOC(=O)Cc1nnnn1C,0.888 ± 0.27,1.02 ± 0.11,1.01 ± 0.14,1 ± 0.026,1.14 ± 0.15,1.17 ± 0.13,1 (active)
O=C(NCC1(c2ccc(F)cc2)CCOCC1)c1cnc2ccccc2n1,1.01 ± 0.05,1.1 ± 0.094,1.02 ± 0.12,1.08 ± 0.06,1.2 ± 0.093,1.42 ± 0.12,1.01 (active)
Cc1cc(C)nc(Nc2ncc(O)n2-c2ccc(F)cc2)n1,1.11 ± 0.087,1.1 ± 0.13,1.01 ± 0.038,0.992 ± 0.074,1.04 ± 0.14,1.16 ± 0.27,0.991 (active)
N#Cc1cc2c(nc1N1CC(Cn3nc(C4CC4)ccc3=O)C1)CCC2,1.44 ± 0.078,1.21 ± 0.099,1.63 ± 0.24,0.866 ± 0.12,1.03 ± 0.17,1.18 ± 0.34,0.946 (active)
CS(=O)(=O)O.O=C(NC1CCN(CCCCC2(C(=O)NCC(F)(F)F)c3ccccc3-c3ccccc32)CC1)c1ccccc1-c1ccc(C(F)(F)F)cc1,0.0785 ± 0.0033,0.0479 ± 0.004,0.118 ± 0.0076,0.0799 ± 0.0056,0.0322 ± 0.0052,0.0401 ± 0.0064,0.258 (inactive)
Cc1cc2nc(SCc3cc4c(cc3Cl)OCO4)[nH]c2cc1C,0.749 ± 0.065,0.976 ± 0.047,0.91 ± 0.094,0.636 ± 0.042,1.2 ± 0.083,1.25 ± 0.12,1.01 (active)
COc1ccc(OC)c(NC(=O)COc2cccc3c2OC(C)(C)C3)c1,0.489 ± 0.039,1.2 ± 0.095,1.22 ± 0.053,0.777 ± 0.054,0.912 ± 0.059,1.02 ± 0.077,0.976 (active)
C=C(C)CSC1=C(C#N)C(c2ccccc2)CC(=O)N1 (configuration not stated),1.13 ± 0.091,0.954 ± 0.071,0.951 ± 0.092,0.772 ± 0.025,1.03 ± 0.15,0.999 ± 0.17,1.01 (active)
O=C(CCCC(=O)Nc1ccc(Cl)c(Cl)c1)Nc1ccc(Cl)c(Cl)c1,0.964 ± 0.076,1.02 ± 0.062,0.914 ± 0.068,0.963 ± 0.029,1.41 ± 0.13,1.13 ± 0.14,1.01 (active)
O=C(Nc1ccc(F)cc1)c1ccco1,0.904 ± 0.074,1.11 ± 0.12,1 ± 0.038,0.879 ± 0.15,1.03 ± 0.042,0.915 ± 0.11,0.996 (active)
